Laboratory results as given in PMC5540273 (PLoS ONE, 2017).

Assays:
Details in all cases: concentration: 1 μM, replicates: in singlicate; n = 1
FLT1 = system: FLT1
FLT3-autoinhibited = system: FLT3-autoinhibited
FLT3 = system: FLT3
FLT4 = system: FLT4
FRK = system: FRK
FYN = system: FYN
GAK = system: GAK
GCN2(Kin.Dom.2,S808G) = system: T1, GCN2(Kin.Dom.2,S808G)
T1 construct: gene EIF2AK4

GRK1 = system: GRK1
GRK2 = system: T2, GRK2
T2 construct: gene ADRBK1
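Also: KINOMEscan kinase panel screen.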

SMILES	%Inh (FLT1)	%Inh (FLT3-autoinhibited)	%Inh (FLT3)	%Inh (FLT4)	%Inh (FRK)	%Inh (FYN)	%Inh (GAK)	%Inh (GCN2(Kin.Dom.2,S808G))	%Inh (GRK1)	%Inh (GRK2)
O=C(Nc1n[nH]c2nc(-c3cccs3)c(Br)cc12)C1CC1 [SB-735297]	8%	19%	81%	0%	0%	0%	0%	0%	10%	0%
Fc1ccc(-c2nn3cccc(F)c3c2-c2ccncc2)cc1 [GW475620]	27%	2%	0%	25%	14%	16%	65%	0%	0%	6%
CS(=O)(=O)CCNCc1nc(-c2ccc3ncnc(Nc4ccc(OCc5ccccc5)c(Cl)c4)c3c2)cs1.Cl [GW582764]	5%	0%	0%	0%	2%	0%	0%	0%	0%	0%
COc1ccc(CSc2nnc(-c3ccc4nccn4c3)o2)cc1C(F)(F)F	35%	25%	15%	9%	0%	0%	6%	0%	5%	0%
O=C1NC(=O)C(c2ccc(Cl)cc2)=C1Nc1ccc(O)cc1 [SB-340867]	0%	0%	6%	0%	0%	0%	0%	0%	0%	0%
Cn1cncc1C(=O)NC1CCN(c2ccnc(Nc3ccc(F)cc3)n2)C1 (stereo not shown) [GSK1379717]	12%	1%	0%	99.1%	0%	42%	0%	0%	18%	0%
COC(=O)c1cccc(NC(=O)NC2CCN(c3ccnc(Nc4ccc(OC)cc4)n3)C2)c1 (stereo not shown) [GSK1379746]	26%	0%	0%	4%	11%	8%	0%	0%	0%	0%
CCCCc1nn2ncccc2c1-c1ccnc(NC2CC2)n1 [GW684374]	61%	0%	29%	0%	0%	23%	72%	0%	0%	0%
Cc1ccc(NC(=O)Nc2ccccc2)cc1-c1ccc(C(=O)Nc2ccncc2)cc1 [GSK1398471]	32%	0%	36%	21%	61%	33%	4%	50%	2%	0%
CC(C)c1cc(-c2ccc3c(N)n[nH]c3c2)nc(N)n1 [GSK2250882]	4%	0%	0%	0%	0%	22%	13%	0%	0%	0%
COc1ccc(Nc2nccc(N3CCC(NC(=O)c4cc5ccccc5s4)C3)n2)cc1 (stereo not shown) [GSK1379738]	14%	0%	0%	3%	0%	41%	0%	0%	0%	0%
O=C(Nc1n[nH]c2nc(-c3cccs3)c(Br)cc12)C1CCCC1 [SB-743341]	10%	34%	39%	0%	5%	6%	0%	0%	26%	0%
COc1ccc2cc(-c3nc(-c4ccccc4C(C)C)[nH]c3-c3ccncc3)ccc2c1 [SB-660566]	19%	4%	0%	22%	8%	12%	40%	4%	0%	0%
CNc1cc(-c2ccc3c(N)n[nH]c3c2)nc(N)n1 [GSK2224810]	15%	16%	0%	2%	7%	20%	9%	0%	6%	0%
Fc1ccc(-c2nc3n(c2-c2ccncc2)CCS3)cc1 [GI98581]	35%	0%	0%	12%	14%	22%	53%	3%	0%	0%
Cl.Cl.Cl.N#Cc1ccc(CCNc2nccc(-c3cccc(CN4CCNCC4)c3)n2)cc1 [GSK2137462]	17%	0%	38%	2%	4%	38%	26%	11%	0%	0%
COC(=O)c1cccc(NC(=O)NC2CCN(c3ccnc(Nc4ccc(F)cc4)n3)C2)c1 (stereo not shown) [GSK1379725]	24%	0%	0%	0%	13%	15%	0%	0%	5%	0%

SMILES	%Inh (FLT1)	%Inh (FLT3-autoinhibited)	%Inh (FLT3)	%Inh (FLT4)	%Inh (FRK)	%Inh (FYN)	%Inh (GAK)	%Inh (GCN2(Kin.Dom.2,S808G))	%Inh (GRK1)	%Inh (GRK2)
COc1ccc(CSc2nnc(-c3ccc4c(c3)CCO4)o2)cc1	0%	0%	0%	0%	0%	0%	0%	33%	0%	0%
Cc1cnc(N)c(/C=C/c2cncc(C(=O)NCCc3ccc(Cl)cc3Cl)c2)c1.Cl [GSK190937]	0%	0%	2%	7%	6%	20%	29%	3%	0%	0%
COC(=O)C(Cc1ccccc1)NC(=O)NC1CCN(c2ccnc(Nc3ccc(F)cc3)n2)C1 (stereo not shown) [GSK1379714]	33%	5%	2%	0%	0%	0%	0%	6%	100%	0%
COc1ccc(-c2coc3ccc(-c4nnc(C)o4)cc23)cc1	0%	0%	0%	0%	0%	2%	0%	0%	12%	0%
Cc1ccccc1Cn1ccn2c(=O)cc(N3CCOCC3)nc12 [GSK2269905]	10%	2%	0%	0%	14%	26%	1%	4%	0%	0%
O=c1cc(N2CCOCC2)nc2n(Cc3cccc(Cl)c3Cl)c3ccccc3n12 [GSK2299009]	41%	9%	28%	16%	0%	17%	19%	0%	0%	0%
Cc1ccc(NC(=O)Nc2ccc(Cl)c(C(F)(F)F)c2)cc1-c1ccc(C(=O)Nc2ccncc2)cc1 [GSK1398470]	23%	0%	27%	0%	42%	44%	14%	15%	0%	0%
Nc1cccc(-c2ccc3c(N)n[nH]c3c2)n1 [GSK2192730]	0%	13%	0%	0%	0%	29%	17%	0%	21%	0%
Cc1ccc(NC(=O)Nc2ccc(Cl)cc2)cc1-c1ccc(C(=O)Nc2ccncc2)cc1 [GSK1398472]	27%	3%	22%	0%	31%	0%	0%	17%	0%	0%
Nc1nccc(-c2c(-c3ccc(F)cc3)ncn2C2CCN(Cc3ccccc3)CC2)n1 [SB-219980]	0%	18%	0%	0%	10%	0%	12%	1%	27%	36%
Cc1ccccc1-c1cc(-c2c[nH]nc2-c2ccccn2)ccn1 [GW680061]	6%	0%	0%	11%	13%	18%	11%	25%	7%	0%
CC(C)c1ccc(O)cc1Nc1ccnc2ccc(C(F)(F)F)cc12 [GW482059]	21%	9%	1%	10%	9%	20%	0%	0%	0%	14%
Cc1ccc(-c2nc(Nc3ccncc3)c3ccccc3n2)s1 [GSK189015]	39%	17%	23%	10%	7%	0%	53%	13%	9%	1%
COc1nccc(-c2c(-c3ccc(F)cc3)ncn2CCCN2CCOCC2)n1 [SB-282852]	10%	4%	0%	0%	0%	0%	0%	1%	29%	2%
CC(=O)c1c(C)c2cnc(Nc3ccc(N4CCNCC4)cn3)nc2n(C2CCCC2)c1=O	0%	0%	0%	0%	7%	0%	0%	0%	10%	0%
COc1ccc(CSc2nnc(-c3ccc4ncsc4c3)o2)cc1C(F)(F)F	0%	0%	0%	10%	0%	0%	0%	0%	0%	0%
CC(=O)c1cccc(NC(=O)NC2CCN(c3ccnc(Nc4ccc(F)cc4)n3)C2)c1 (stereo not shown) [GSK1379710]	27%	11%	0%	12%	0%	27%	5%	0%	0%	10%
